NS1 function inh – influenza NS1 inhibition; 270,000 compounds, 0.4% hits; AID 2326; Potency, µM (highest dose often 46.1 µM), inactives show top-dose activity, positive = more growth; calls by dose curve; also: potency is read from the fitted curve at half-maximal effect; actives are rising curves; nearly all actives have a fitted effect of over 50% in size
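Growth recovery, yeast-based: influenza A NS1 expressed in S. cerevisiae causes slow growth, and suppressors are detected by OD600. The parent strain without NS1 is used as positive control.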
Shiga inhibitor – blocks Shiga toxin action in Vero cells; 290,000 compounds, 9.2% hits; AID 2315; Vero cells, Shiga toxin protein synthesis inhibition reporter; inhibition, % at 38.7 µM; in the data active = inhibition mostly above about 28%, no sharp cut-off; inactive = mostly below about 43%; also: 0% is about no effect
Pf growth 48h – P. falciparum growth inhibition at 48 hours (one generation) | P. falciparum luciferase growth in erythrocytes, 48 h | Potency, µM (titrated, usually from 28.7 µM), for the others: top-dose activity change, negative = inhibition, usual class: inhibitors | AID 504832 | 310,000 compounds, 5.9% hits; also: potency is read from the fitted curve at half-maximal effect; % is scaled to controls: 0 for no effect and ±100 for the full control effect
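Growth was read as firefly luciferase luminescence after a 48 h, 37 C, 5% CO2 exposure of compounds to reporter-bearing P. falciparum cultures (0.1% parasitemia, 2% hematocrit final) in Albumax-supplemented RPMI 1640.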
Pf growth 96h – inhibits malaria parasite growth, 96 h; P. falciparum luciferase reporter growth, 96 h; Potency, µM (top dose mostly 28.7 µM), for the others: at the highest dose activity change, negative = inhibition, hits mostly inhibitors; 320,000 compounds, 6.9% hits; also: potency is read from the fitted curve at half-maximal effect; % is scaled to controls: 0 for no effect and ±100 for the full control effect
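P. falciparum expressing integrated firefly luciferase, in erythrocytes at 2% hematocrit, 0.05% parasitemia, incubated with compounds 96 h at 37 C, 5% CO2. Growth inhibition read as loss of luminescence; two-generation exposure targets delayed-death apicoplast inhibitors.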
Cycloheximide cs – counter-screen hit for Shiga toxin inhibitors, cycloheximide | cell reporter, cycloheximide protein synthesis inhibition counterscreen | max response, % | 300,000 compounds, 12% hits; in the data active = max response mostly above about 13%, no sharp cut-off; inactive = mostly below about 14%; also: read at 38.3 µM for the half of the compounds with a filed dose; 0% is about no effect
Flu NS1 inh – validation of influenza NS1 protein function inhibitors | AID 492980 | activity change, negative = inhibition, % at 32.9 µM | influenza NS1 function cell assay, 15-point titration | shares compounds with NS1 function inh | 1,400 tested, under 10 active; calls by dose curve; also: 0% is about no effect
Numbers without * were called inactive; u = inconclusive; x = no result shown; + = active, no number. Only some compounds are listed: those with a hit (about 21% of all), similar ones and a draw of the others. Unless noted, calls follow the shape of the dose curve; as a rule, active = well fitted inhibition curve with a large enough effect; inconclusive = small, poorly fitted or top-dose-only effect, or another doubt; inactive = no such curve, though single readings can be large or run the other way.

SMILES	NS1 function inh	Shiga inhibitor	Pf growth 48h	Pf growth 96h	Cycloheximide cs	Flu NS1 inh
CCC1=C/C(=C/N(C)c2ccccc2)C(=O)S1	-32%	10	x	u	9	x
O=C(CCC1CCCCC1)Nc1ccccc1-c1ccccc1	-46%	3	21%	36%	-2	x
O=C(O)c1cn(Cc2ccccc2Cl)c2ccc(S(=O)(=O)N3CCOCC3)cc2c1=O	x	3	-18%	u	2	x
Cc1onc(-c2ccccc2Cl)c1C(=O)N(Cc1nc(-c2ccccc2)no1)C1CCCCC1	10µM*	11	x	u	5	-23
CCCCOc1ccc(C2/C(=C(/O)c3ccc4c(c3)CC(C)O4)C(=O)C(=O)N2CCCN2CCOCC2)cc1OC (configuration not stated)	6%	3	u	u	21	x
COc1ccc(/C=N/Nc2nc(-c3cccc(S(=O)(=O)N4CCCC4)c3)cs2)cc1OC	13µM*	+	9.3µM*	12µM*	15	19
O=C(NC1CCC1)C1CCC(=O)N(Cc2cccc(F)c2)C1 (configuration not stated)	3%	-6	5%	20%	18	x
C/C(CC(=O)Nc1ccc(Cl)c(Cl)c1)=N\NC(=O)C(=O)N1CCCCC1	6%	18	11%	-7%	11	x
CC(C)CN(C(=O)C(c1ccccc1)c1ccccc1)c1c(N)n(CC(C)C)c(=O)[nH]c1=O	4%	13	u	-16%	6	x
COc1ccc(-c2cc(=O)oc3c(C)c(OCC(=O)N(C)C)ccc23)cc1	-27%	19	68%	u	-2	x
CCCOc1ccc(/C(O)=C2/C(=O)C(=O)N(c3cc(C)on3)C2c2ccc(C(=O)OC)cc2)cc1 (configuration not stated)	10µM*	-5	3%	9%	-1	-9
COc1ccccc1CNC(=O)[C@H](C)NC(=O)C1CCN(C(=O)[C@H](CCSC)NC(=O)OC(C)(C)C)CC1	-24%	14	u	-11%	2	x
Cc1oc(-c2cccc(Cl)c2)nc1CN1CCC(C(=O)N2CCN(c3ccccc3F)CC2)CC1	-9%	5	u	12%	-1	x
c1ccc(-n2c(SCC3CCCCO3)nnc2-c2cccs2)cc1 (configuration not stated)	u	-13	-14%	-3%	-2	u
CC(=O)Nc1ccc(NC(=O)C(C)OC(=O)c2c(NC(C)=O)sc(C)c2C)cc1 (configuration not stated)	x	x	2%	u	x	x
CCN(CC)S(=O)(=O)c1cccc(NC(=O)COC(=O)CCC(=O)c2ccc(F)cc2)c1	4%	0	41%	19%	11	x
Cc1ccc(-c2nc(CS(=O)(=O)CC(=O)NC3CCCCC3C)c(C)o2)cc1 (configuration not stated)	3.2µM*	-16	x	63%	-6	-26
CCOc1cc(N2CCOCC2)c(OCC)cc1NC(=O)Cn1cnc2c(=O)n(C)c(=O)n(C)c21	x	-9	13%	26%	-4	x
CCOc1ccc(-n2nnnc2SCC(=O)NNC(=O)c2ccco2)cc1	18%	10	7%	u	2	x
COc1cc(CNc2ccc(CNc3ncn[nH]3)cc2)ccc1OCc1ccccc1	u	40*	-20%	-12%	48*	3
O=C(COC(=O)C12CC3CC(CC(C3)C1)C2)Nc1ccc2[nH]c(=O)[nH]c2c1	7%	2	u	-4%	-3	x
COc1ccc(OC)c(NC(=O)COc2ccc(S(=O)(=O)N3CCCC3)cc2)c1	u	-1	u	u	-5	-8
O=C(O)/C=C/c1nc(-c2ccccc2)n2ccccc12	u	79*	112%	42%	71*	-1
O=C(O)[C@@H]1[C@@H](C(=O)NCc2cccnc2)[C@@H]2C=C[C@@H]1O2	1%	x	x	x	x	x
Cc1cc(C2=CC(C)(c3cc(C)oc3C)Nc3nc(C(F)(F)F)nn32)c(C)o1 (configuration not stated)	18µM*	41*	9.3µM*	2%	28*	7
CCc1nnc(NC(=O)CS(=O)(=O)Cc2ccccc2)s1	-8%	-7	0%	50%	-2	x
Cc1cc(C)n(S(=O)(=O)c2ccc(C)c(C)c2)n1	7%	-5	1%	2%	-1	x
O=[N+]([O-])c1ccccc1NCc1c(O)ccc2ccccc12	8.9µM*	8	u	u	2	8

Source: PubChem (National Center for Advancing Translational Sciences (NCATS))
